We go through six compounds from PubChem BioAssay (NCI).

The panel holds about 83,000 compounds, 20% with a hit somewhere; the sample as a whole holds those more often.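 Method: cells in 96-well plates; compound added at one concentration; 48 h incubation; percent growth measured; values under 10 scored active.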 Values without a mark were called inactive. Active and inactive are the calls of the source.

Test systems include NCI-H23 lung; NCI-H226 lung; NCI-H322M lung; HOP-62 NSCLC; NCI-H460 lung; HOP-92 NSCLC; NCI-H522 lung; A549/ATCC NSCLC; 786-0 renal; DU-145 prostate; K-562 leukemia; MALME-3M melanoma; MDA-MB-231 breast; RXF 393 renal; SF-268 CNS; SF-295 CNS; SF-539 CNS; UACC-257 melanoma; M14 melanoma; COLO 205 colon.
Common to all, as to experiment: NCI-60 one-dose screen, 48 h (100 = growth as untreated, 0 = no growth, -100 = all killed)
Common to all, as to conditions: 10 µM unless noted

In the case of `COc1ccc(CNC(=O)[C@H](O)[C@@H](N)Cc2ccccc2)cc1`, the growth with NCI-H23 lung was 99.9%; in the assay with NCI-H226 lung, 98.8%; in the assay on NCI-H322M lung it was 105%; in the assay with HOP-62 NSCLC it was 119%; in the assay on NCI-H460 lung, 106%; in the assay on HOP-92 NSCLC, 72.8%. Also, the growth in the assay with NCI-H522 lung was 95.6%; with A549/ATCC NSCLC, 108%; with 786-0 renal, 97.9%; in the assay with DU-145 prostate it was 113%; in the assay on K-562 leukemia, 98.4%; in the assay with MALME-3M melanoma, 108%. Also, the growth with MDA-MB-231 breast was 100%; in the assay with RXF 393 renal it was 107%; with SF-268 CNS it was 92.7%; with SF-295 CNS, 97.9%; in the assay on SF-539 CNS, 97.2%; in the assay on UACC-257 melanoma it was 108%. Also, the growth with M14 melanoma is 105%.

For `CN1C(=O)CNC(=O)[C@H](NC(=O)c2nc3ccccc3cc2O)CSSC[C@H]1C(=O)NCCc1nc2ccccc2cc1O`, the growth is 64.1% in the assay with NCI-H23 lung; 83.8% in the assay on NCI-H226 lung; 62.9% in the assay on NCI-H322M lung; 82.1% in the assay with HOP-62 NSCLC; 8.06% (active) in the assay with NCI-H460 lung; 128% in the assay with HOP-92 NSCLC. Besides, the growth in the assay on NCI-H522 lung is 42.9%; in the assay on A549/ATCC NSCLC, 38.8%; in the assay with 786-0 renal, 112%; in the assay on COLO 205 colon it was 1.34% (active); in the assay with DU-145 prostate, 38.6%; in the assay on K-562 leukemia, 5.35% (active). Also, the growth with MALME-3M melanoma was 110%; with RXF 393 renal, 100%; in the assay with SF-268 CNS it was 46.4%; with SF-295 CNS it was 68.3%; in the assay on SF-539 CNS, 94.2%; in the assay on UACC-257 melanoma, 79.2%. Also, the growth with M14 melanoma was 6.87% (active).

With `N#Cc1c(-c2ccc(Cl)cc2)nc(NCCO)[nH]c1=O`, the growth in the assay on NCI-H23 lung is 94.3%; in the assay on NCI-H226 lung, 101%; in the assay with NCI-H322M lung, 94.4%; in the assay on HOP-62 NSCLC, 88.6%; with NCI-H460 lung, 114%; in the assay with HOP-92 NSCLC, 92.3%. The growth with NCI-H522 lung is 95.9%; with A549/ATCC NSCLC, 93.9%; in the assay on 786-0 renal, 101%; in the assay on COLO 205 colon, 106%; in the assay with DU-145 prostate, 104%; in the assay with K-562 leukemia, 103%. In addition, the growth in the assay on MALME-3M melanoma was 98.8%; with RXF 393 renal it was 116%; in the assay with SF-268 CNS, 89.6%; in the assay on SF-295 CNS it was 95.3%; in the assay on SF-539 CNS it was 95.9%; in the assay with UACC-257 melanoma it was 107%. For the same compound, the growth with M14 melanoma is 94.6%.

Consider `COc1cc(C(=O)c2cnc(-c3cccc4[nH]ccc34)[nH]2)cc(OC)c1OC`, for which the growth with NCI-H23 lung is 26.4%; in the assay on NCI-H226 lung, 45.7%; in the assay on NCI-H322M lung it was 35.3%; in the assay on HOP-62 NSCLC, 33.8%; in the assay on NCI-H460 lung, 2.81% (active); in the assay with HOP-92 NSCLC, 17.5%. Moreover, the growth with NCI-H522 lung was -7.75% (active); in the assay on A549/ATCC NSCLC, 24.5%; in the assay with 786-0 renal it was 6.82% (active); with DU-145 prostate, 2.85% (active); in the assay on K-562 leukemia, 8.88% (active); in the assay on MALME-3M melanoma, 60.8%. For the same compound, the growth in the assay on MDA-MB-231 breast was -3.5% (active); in the assay with RXF 393 renal it was 66.7%; in the assay on SF-268 CNS it was 24.5%; with SF-295 CNS it was 21.6%; in the assay with SF-539 CNS it was 1.12% (active); in the assay on UACC-257 melanoma it was 85%.

Regarding `C/C(=N/NC(N)=S)c1sc(Nc2cccc(Cl)c2)nc1C`, the growth in the assay with NCI-H23 lung is 89.4%; in the assay with NCI-H226 lung, 92%; in the assay with NCI-H322M lung, 77.9%; with HOP-62 NSCLC, 102%; with NCI-H460 lung it was 92.9%; with HOP-92 NSCLC, 62.6%. In addition, the growth in the assay with NCI-H522 lung was 42.6%; with A549/ATCC NSCLC it was 92.5%; in the assay with 786-0 renal, 84.3%; with DU-145 prostate, 81.7%; with K-562 leukemia it was 68.7%; in the assay on MALME-3M melanoma, 93.1%. The growth with MDA-MB-231 breast is 65%; in the assay with RXF 393 renal, 89.6%; in the assay with SF-268 CNS, 75.1%; with SF-295 CNS it was 88.7%; in the assay on SF-539 CNS, 83.7%; in the assay on UACC-257 melanoma it was 101%. For the same compound, the growth in the assay on M14 melanoma was 88.3%.

For `CCCCOc1nc2c(C)cccc2cc1-c1cc(-c2ccc(Cl)cc2)nc(-c2ccc(Cl)cc2)c1`, the growth in the assay with NCI-H23 lung was 110%; in the assay on NCI-H226 lung, 100%; in the assay on NCI-H322M lung, 97.1%; with HOP-62 NSCLC it was 103%; with NCI-H460 lung, 103%; in the assay with HOP-92 NSCLC it was 91.4%. For the same compound, the growth with NCI-H522 lung was 97.4%; with A549/ATCC NSCLC, 101%; in the assay with 786-0 renal, 102%; in the assay on DU-145 prostate, 109%; in the assay with K-562 leukemia, 91.2%; with MALME-3M melanoma, 95.5%. Besides, the growth in the assay with MDA-MB-231 breast is 89.5%; in the assay on RXF 393 renal, 106%; with SF-268 CNS, 92.7%; in the assay on SF-295 CNS, 101%; in the assay with SF-539 CNS it was 96.8%; with UACC-257 melanoma, 98.9%. Further, the growth in the assay with M14 melanoma is 101%.
